Marburg entry inh: blocks Marburg virus binding to or entry into cells; Marburg virus pseudotyped entry inhibition, cell reporter; Potency, µM (titrated, usually from 37.8 µM), for the others: top-dose activity change, negative = inhibition, most hits filed as inhibitors; hit rate 1.8% among 300,000; calls by dose curve; tested in HEK293 cells
Sm TGR inh: blocks Schistosoma mansoni thioredoxin glutathione reductase; purified TGR, DTNB reduction, TNB absorbance 405 nm; hit rate 3% among 360,000; Q962Y6; Potency, µM (highest dose often 114 µM), for inactives: at the highest dose activity change, negative = inhibition, hits mostly inhibitors; also: nearly all actives have a fitted effect of over 60% in size
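First, TGR (20 nM dispensed) and NADPH were mixed with compound. Second, a 15 min room-temperature incubation followed. Third, further NADPH and then DTNB were added to start the reaction. Finally, TNB absorbance was monitored kinetically.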
HCV inhibitor: HCV inhibition | Potency, µM (top dose mostly 41.8 µM), for the others: top-dose activity change, negative = inhibition, actives largely listed as inhibitors | AID 651820 | hit rate 3.4% among 340,000 | Huh7.5.1 HCVcc-Cre infection, luciferase reporter, 44 h
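Compounds are dispensed onto cells plated 4 h earlier at 1,000 per well, with HCVcc-Cre virus (about 0.5 moi) added next. Following 44 h of culture, luminescent signal is measured for 15 sec after 15 min with substrate at room temperature.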
RE007 growth inh: less growth of the S. pombe RE007 Vpr strain. S. pombe RE007 Vpr strain, BacTiter-Glo ATP luminescence, 24 h. Potency, µM (doses to about 92.2 µM), for the others: at the highest dose activity change, negative = less growth, usual class: inhibitors. hit rate 0.21% among 360,000; active = well fitted falling curve with a large enough effect; inconclusive = small, poorly fitted or top-dose-only effect; inactive = no such curve, though single readings can be large or run the other way; also: nearly all actives have a fitted effect of over 50% in size
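Fission yeast strain RE007, carrying one chromosomally integrated HIV-1 vpr copy, was seeded at OD 0.01 in PMG+AL medium with 23 nL pinned compound. After 24 h at 30 °C and 99% humidity, viability was read by BacTiter-Glo luminescence.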
LASV entry inh: inhibitors of Lassa virus binding or cell entry. Lassa virus pseudotype entry inhibition, cell reporter. Potency, µM (series often up to 37.9 µM), inactives show at the top dose activity change, negative = inhibition, actives largely listed as inhibitors. hit rate 1.2% among 300,000; calls by dose curve; tested in HEK293 cells; also: nearly all actives have a fitted effect of over 50% in size
FMDV inh: antivirals against foot and mouth disease virus. Potency, µM (doses to about 57.9 µM), inactives show top-dose activity change, negative = inhibition, most hits filed as inhibitors. hit rate 1.2% among 410,000. FMDV antiviral cell-based qHTS; calls by dose curve; tested in HEK293T cells; also: read-out not given here; nearly all actives have a fitted effect of over 45% in size
Active calls of the source: *; ? = inconclusive; · = no result shown; [ ] = remark or other dose. In the library only some 7.2% were active in any assay of this set; here they are far more common. Unless noted, calls follow the shape of the dose curve; as a rule, active = well fitted curve in the direction sought with a large enough effect; inconclusive = small, poorly fitted or top-dose-only effect, or another doubt; inactive = no such curve, though single readings can be large; an effect the other way counts as inactive or inconclusive. % is scaled to controls: 0 for no effect and ±100 for the full control effect; potency is read from the fitted curve at half-maximal effect.

SMILES	Marburg entry inh	Sm TGR inh	HCV inhibitor	RE007 growth inh	LASV entry inh	FMDV inh
Cc1ccc(NC(=O)CCNC(=O)Cn2cnc3ccccc3c2=O)cc1F	9.5%[46.1 µM]	66.1%	5.7%	-4.5%	1.5%[46.1 µM]	5.8%
C#CCN(C[C@@H]1[C@@H](OC(=O)NCC2CCCCC2)[C@@H](OC(=O)NCC2CCCCC2)Cn2c(=O)ccc(=O)n21)S(=O)(=O)c1ccc(C)cc1	·	·	·	-1.2%	·	10µM*
COc1ccc(/C=N/NC(=O)c2cccnc2)cc1COc1ccc([N+](=O)[O-])c(C)c1	?	0.7%	-67.7%	-6.2%	?	39.8µM*
Cc1csc2nc(COc3ccc(NC(=O)c4ccccc4F)cc3)cc(=O)n12	-0.8%[46.1 µM]	8.0%	·	·	3.6%[46.1 µM]	-2.0%
Cn1cc(C(=O)N/N=C/c2ccc(Br)c([N+](=O)[O-])c2)c2ccccc21	-3.0%[46.1 µM]	-11.0%	?	-21.5%	-0.3%	-2.6%
N#Cc1ccc(Oc2nc(C#N)cc(-c3ccccc3)n2)cc1	-6.2%	1.7%	-12.1%	-1.6%	-34.9%	11.2µM*
COc1ccc(/C=N/n2c(SC)nnc2-c2ccccc2)cc1C	?	-24.0%	-11.3%	17.9%	?	-21.4%
Cc1c(C(=O)N(C)Cc2nccs2)sc2ncnc(NCC3CCCO3)c12 (stereo unspecified)	·	·	·	·	·	-19.3%
O=C(CSc1nc(=O)n(Cc2ccco2)c2c1CCC2)NCc1ccc(Cl)cc1	·	-31.3%	·	·	-6.8%[46.1 µM]	19.6%
C[C@H]1C=C2C=C[C@H](C)[C@H](CC[C@@H]3C[C@@H](O)CC(=O)O3)[C@H]2[C@@H](OC(=O)[C@@H](C)CCO)C1	·	·	·	·	·	-23.3%
CC1CN(S(=O)(=O)c2cccc(C(=O)Nc3ccccc3N3CCCC3)c2)CC(C)O1 (stereo unspecified)	?	2.0%	31.6µM*	-11.6%	?	?
Cc1cccc(Cn2cccc2CNS(=O)(=O)c2ccccc2F)c1	·	?	·	·	-2.1%[46.1 µM]	6.7%
Cc1[nH]c2ccccc2c1C(c1ccncc1)N1CCN(c2ccccc2F)CC1 (stereo unspecified)	0.2%	3.55µM*	-5.9%	6.9%	-0.1%	?
CC(=O)N1c2ccc(S(=O)(=O)NCC3CCC(C(=O)NC(C)(C)C)CC3)cc2CC1C (stereo unspecified)	·	2.0%	·	·	-0.1%[46.1 µM]	-3.4%
O=C1N(c2ccccc2)C[C@@H]2C[C@@H](c3cccs3)N3CCC[C@@]123	·	15.8µM*	?	13.3%	·	-1.9%
Cc1cc(C)cc(C(=O)Nc2nc3ccccc3[nH]2)c1	?	1.2%	-13.5%	-30.0%	?	4.2%
O=C(NCCN1Cc2ccccc2OC(c2ccsc2)C1)c1cncs1 (stereo unspecified)	·	·	·	·	·	-6.2%
COc1ccc(OC)c(CN2CCCC(C(=O)c3ccccc3SC)C2)c1 (stereo unspecified)	2.51µM*	0.0%	10µM*	9.9%	?	?
O=C(Nc1cccc(-c2cnc3ccccc3n2)c1)c1cccc(NC(=O)c2ccco2)c1	11.6µM*	-18.1%	10µM*	-2.6%	?	?
CCN1CCN(CCCNC(=O)Cn2c(-c3cccs3)cc3cc(F)ccc32)CC1	·	-24.1%	·	·	-29.0%[46.1 µM]	-6.8%
CCOC(=O)c1cc2c(=O)n3ccccc3nc2n(Cc2ccco2)c1=NC(=O)c1ccccc1OC	-21.6%[46.1 µM]	5.62µM*	?	1.2%	-2.8%	-8.5%
Cc1ccc(N(CC(=O)NCC2CCCO2)C(=O)CCC(=O)Nc2ccccn2)cc1 (stereo unspecified)	0.3%[46.1 µM]	-1.8%	5.0%	-6.3%	5.1%	7.4%
CCc1ccc(C(=O)Nc2nc3ccccc3[nH]2)cc1	?	-19.0%	?	-17.5%	?	5.62µM*
O=C(Cc1ccccc1)Nc1cccc(N2CCCC2)c1	22.0%	31.6µM*	-1.8%	?	-1.4%	17.2%
CCCCNC1=CC(=O)C(NCCCC)=CC1=O	?	·	-6.5%	-17.7%	-22.1%[46.1 µM]	-11.3%
SMILES	Marburg entry inh	Sm TGR inh	HCV inhibitor	RE007 growth inh	LASV entry inh	FMDV inh
CCOC(=O)c1ccc(N2C(=O)CC(C)(CC)CC2=O)cc1	·	1.4%	20.6%	-3.4%	·	-2.0%
N#Cc1cc(Sc2ccccn2)c([N+](=O)[O-])cc1C#N	3.2%[46.1 µM]	35.5µM*	23.0%	111.2%	?	-8.8%
COc1ccccc1C1C(C(=O)Nc2ccccc2)=C(C)Nc2nc(-c3ccccc3)nn21 (stereo unspecified)	-9.2%[46.1 µM]	5.8%	·	·	-1.0%[46.1 µM]	-30.4%
COC(=O)c1c(NC(=O)COc2ccc(Cl)cc2)sc2c1CC(C)(C)NC2(C)C	?	0.0%	11.2µM*	16.7%	-6.4%[46.1 µM]	18.9%
O=C(CCl)N1CCN(S(=O)(=O)c2ccc3c(c2)CCC3)CC1	·	5.01µM*	14.1µM*	9.4%	·	20µM*
COc1ccc(C2c3ccc4ccccc4c3Oc3ncn(CCO)c(=N)c32)cc1OC (stereo unspecified)	6.9%	-0.4%	10µM*	-4.3%	·	-12.5%
CCc1ccc(NC(=O)C2CCC(CNS(=O)(=O)c3ccc4c(c3)CC(C)N4C(C)=O)CC2)cc1 (stereo unspecified)	·	-4.2%	·	·	-1.0%[46.1 µM]	17.8µM*
C/C(=N\NC(=O)CCCNc1ccccc1)c1ccncc1	1.4%[46.1 µM]	11.8%	15.0%	?	?	-6.3%
Cc1cc(NC(=O)c2cc(-c3ccncc3)nc3ccccc23)ccc1Br	?	·	8.91µM*	-1.0%	?	?
C=C(C)CNC(=S)N/N=C(\C)c1ccc(OC)cc1	?	-16.9%	?	1.3%	?	-19.9%
Cc1nc2ccc(NC(=S)N3CCCC3)cc2nc1C	·	-1.5%	-21.7%	-2.9%	·	-3.8%
CN(Cc1ccccc1)C(=O)c1nc[nH]c1C(=O)N1CCc2ccccc2C1	·	35.5µM*	?	10.6%	·	-8.9%
CCC(C)(C)n1nnnc1C(c1cc2ccc(OC)cc2[nH]c1=O)N1CCN(C2CCCCC2)CC1 (stereo unspecified)	13µM*	?	?	-2.3%	16.1%	-29.3%
Cc1[nH]c2ccccc2c1C1C(c2ccccc2)=NN=C(C(C)C)N1O (stereo unspecified)	-11.5%	11.2µM*	-30.1%	-9.3%	8.3%	4.4%
Cc1ccccc1NS(=O)(=O)c1ccc(C(=O)NCC(c2ccco2)N(C)C)cc1 (stereo unspecified)	-18.1%	-5.2%	-7.6%	12.4%	-1.5%	-8.8%
Cc1sc2ncnc(N3CCCCC3)c2c1C	-7.5%	-9.2%	?	-1.6%	-3.0%	?
CCOC(=O)C1=C(CC)Nc2ccccc2N=C1NC(=O)c1ccc(S(=O)(=O)N(C)C)cc1	-8.5%	-12.2%	-13.1%	?	-9.9%	5.0%
COc1cccc(CCc2nnc(CCC(=O)N3CCN(Cc4ccccn4)CC3)o2)c1	?	11.2µM*	14.7%	6.0%	17.4%[46.1 µM]	-0.3%
COc1ccccc1N1CCN(C(c2cc3ccc(C)cc3[nH]c2=O)c2nnnn2C2CCCC2)CC1 (stereo unspecified)	13µM*	?	-5.9%	18.2%	-8.8%	3.0%
CN(C)S(=O)(=O)c1cccc(NC(=O)COC(=O)c2ccc([N+](=O)[O-])o2)c1	-3.5%	31.6µM*	27.3%	-7.1%	3.3%	-5.3%
COc1ccc(C(C)=O)cc1COC(=O)C(CO)NS(=O)(=O)c1ccc(Br)cc1 (stereo unspecified)	-14.6%[46.1 µM]	12.6µM*	-0.6%	6.1%	·	0.7%
COc1cccc(/C=N/n2c(C)nc3ccccc32)c1OC	-3.2%	?	8.91µM*	4.0%	3.0%	0.0%
COc1cccc(/C=N/NC(=O)c2cc3c(OC)ccc(OC)c3[nH]2)c1O	·	-10.4%	2.51µM*	10.9%	·	-20.0%

Compound activity deposited in PubChem by National Center for Advancing Translational Sciences (NCATS).
